Laboratory results reported in PubChem BioAssay AID489025 (Southern Research Specialized Biocontainment Screening …, 2010).
Screen size: about 2,300 compounds; about 790 (34%) were called active. The list shows a part of the results. Measured potencies and affinities stand elsewhere. Unmarked numbers belong to inactive results. The rule behind the calls is not given here.

test: THP-1 cell cytotoxicity, dose response, cytotoxicity control for non-replicating M. tuberculosis project (AID 489025); details: THP-1 cell viability; series mostly up to 40 µM; viability: at the top concentration

Compound	viability [%]
COc1cc(C=O)ccc1OCCOCCOc1ccc(Cl)cc1	115
O=C1/C(=C\c2ccco2)SC(=S)N1c1ccc(O)cc1	97.8
CCOc1cc(C=O)cc(N=Nc2cccc([N+](=O)[O-])c2)c1O	80
O=C(Oc1ccccc1)c1cccc(COC(=O)c2cnccn2)c1	86
CCOC(=O)C1CSC(CC(=O)Nc2ccc(Cl)c(Cl)c2)C(=O)N1 (stereo unspecified)	94.3
CC(C)(C)NC(=O)C(=O)NNC(=O)COc1ccc(Br)cc1	101
O=C(N/N=C\C=C\c1ccco1)c1cncc(Br)c1	112
CC(/C=C/c1ccccc1)=N\NC(=O)c1ccc2c(c1)OCCO2	106
CCC(=O)c1ccc(OC(=O)c2ccc(Br)o2)cc1	123
Cc1cc(C)n2[nH]c(=O)c(N=Nc3cccc(Cl)c3)c2n1	113
Clc1ccc2c(N3CCCC3)ccnc2c1	73.8
Cc1ccc2[nH]c(C)c(CCNC(=O)c3cc4cc([N+](=O)[O-])ccc4oc3=O)c2c1	79.7
COc1ccc(OCCOC(=O)c2cccs2)cc1	99.6
CCCOC(=O)c1ccc(OC(=O)c2ccco2)cc1	91.8
O=C(COc1ccc([N+](=O)[O-])cc1)NNC(=O)c1cccs1	120
CCc1ccc(OCCCC(=O)NCc2ccco2)cc1	77.9
Cc1cc2n(n1)SC(Nc1ccccc1)N2 (stereo unspecified)	99.7
c1ccc2[nH]c(NC3=NCCC3)nc2c1	102
O=C(COC(=O)c1cc(Br)ccc1Cl)NC1CCCC1	124
COC(=O)COc1ccc2c(-c3cccc([N+](=O)[O-])c3)cc(=O)oc2c1	104
O=C(CN1CCC(NC(=O)c2cccc(F)c2)CC1)Nc1ccc(Br)cc1	99.6
NC(=O)C1(N2CCCCC2)CCN(C2CC(=O)N(CCc3ccccc3)C2=O)CC1 (stereo unspecified)	99.9
c1ccc(OCc2nn3c(-c4ccccn4)nnc3s2)cc1	107
c1ccc(OCc2nnc3sc(-c4cccs4)nn23)cc1	105
CCOC(=O)Cn1cc(C#N)c2cccc(CC)c21	89.5
Cc1occc1C(=O)N/N=C/C(Br)=C\c1ccccc1	82.6

Compound	viability [%]
Cc1oc(=O)c(NC(=O)c2ccccc2)cc1C(=O)c1ccccc1	73.8
O=C(O)c1ccccc1-c1ccccc1C(=O)Nc1nc2ccccc2s1	95.6
O=C(COC(=O)c1cc(Br)ccc1O)Nc1ccc2c(c1)OCO2	112
O=C(COC(=O)c1ccc(O)cc1O)c1ccc2c(c1)OCO2	105
COc1ccc(OC(=O)c2cc3ccccc3o2)cc1	108
CCCC(O)(CCC)C(=O)NNc1ccc(C)cc1	106
O=c1[nH][nH]c(-c2ccccc2O)c1C(C[N+](=O)[O-])c1cccc(Cl)c1 (stereo unspecified)	115
C[C@@H]1CN=C2N(CCNC(=O)CCC3CCCCC3)[C@H](Cc3ccc(O)cc3)CN21	82.8
O=C(CN1CCC(Cc2ccccc2)CC1)NC(=O)NC1CCCCC1	96.4
CC(C)[C@H]1CN=C2N(C[C@H](C)NC(=O)CCC3CCCCC3)[C@H](Cc3ccc(O)cc3)CN21	81.4
CCCC(=O)N1CCC(Cc2ccccc2)CC1	100
O=C(c1ccccc1)C1CN(Cc2ccccc2)CCC1(O)c1ccccc1 (stereo unspecified)	110
CC(C)CNc1nc(=S)nc(N(C)C)[nH]1	101
O=C(COc1ccc(Br)cc1)Nc1ccc([N+](=O)[O-])cn1	105
COc1ccc(Cc2nnc(-c3ccccc3)o2)cc1	101
CCn1nnc(NC(=O)c2sc3ccccc3c2Cl)n1	119
O=C(Nc1nccs1)c1sc2ccccc2c1Cl	77.2
NC1CCN(c2c(F)cc3c(=O)c(C(=O)O)cn(C4CC4)c3c2Cl)C1 (stereo unspecified)	120
Cc1ccc(NC(=O)COC(=O)C(NS(=O)(=O)c2ccc(Cl)cc2)C(C)O)cc1C (stereo unspecified)	96.9
CCOCCOC(=O)c1ccc(NC(=O)C2COc3ccccc3O2)cc1 (stereo unspecified)	102
CCc1ccccc1NC(=O)C1COc2ccccc2O1 (stereo unspecified)	93.5
CCOC(=O)c1cc2cc3ccccc3cc2oc1=O	94.6
Cc1ccc2nc(CCc3nc4ccc(C)cc4[nH]3)[nH]c2c1	81.3
O=C(COC(=O)CC1CCCC1)Nc1ccc(Cl)cn1	118
CCOC(=O)c1nn(-c2ccccc2)c2nc(Nc3ccccc3)cc(=O)n12	108
CCOc1ccc(OCC(=O)Nc2ccc(OC)cc2)cc1	105

Compound	viability [%]
CC(=O)c1ccc(OC(=O)c2ccc(-n3nc(C)cc3C)cc2)cc1	113
Cc1cc(C)n(-c2ccc(C(=O)Oc3ccc4c(c3)OCO4)cc2)n1	108
O=C(OCc1c(Cl)cccc1Cl)c1ccccn1	112
CCCN1C(=O)S/C(=C\c2ccc(N3CCOCC3)o2)C1=O	73.1
COc1ccc2oc(=O)c(/C(C)=N/NC(=O)c3ccncc3)cc2c1	88
C/C(=N\Nc1ccc(Cl)cc1)c1c(O)cc(C)oc1=O	109
COc1cccc(C(=O)C2CCCN(CC3=Cc4cc(OC)ccc4OC3)C2)c1 (stereo unspecified)	79.1
CCn1cc(C(=O)NC(C)C23CC4CC(CC(C4)C2)C3)cn1 (stereo unspecified)	102
O=C(c1ccc(Cl)cc1)c1nnc(-c2ccncc2)o1	101
O=C(CCc1ccccc1F)N1CCN(c2ccccc2)CC1	101
Cc1ccc(S(=O)(=O)N2CCC(C(=O)OCc3ccccc3)CC2)cc1C	112
O=C(OCC(=O)N1CCN(c2ccccc2)CC1)c1ccc(Cl)cc1[N+](=O)[O-]	97.4
O=C(OCC(=O)N1CCN(c2ccccc2)CC1)c1ccc2ccccc2n1	97.3
CC(NC(=O)COc1ccccc1F)C1CC2CCC1C2 (stereo unspecified)	80.8
O=C(NCCc1ccccc1)c1nc(-c2cccs2)no1	110
Cc1ccc(CNCc2cc(Cl)ccc2O)cc1	92.3
COc1ccc(NC(=O)COc2ccccc2)cc1Cl	76.1
CCOC(=O)Nc1cccc(OCC(=O)Nc2ccccc2OC)c1	96.1
CC(Cc1ccccc1Sc1ccccc1)N(C)C (stereo unspecified)	82.6
CCOc1ccccc1NC(=O)COn1nnc2ccc(Cl)cc21	81.6
CCOc1cccc2cc(C(=O)Nc3nccs3)c(=O)oc12	117
OC(C#CCN1CCOCC1)c1cccs1 (stereo unspecified)	119
Cc1[nH]nc2c1C(c1ccc(OC(=O)c3ccco3)cc1)C(C#N)=C(N)O2 (stereo unspecified)	88.6
CCOC(=O)CN1NC2(CCCC(C)C2)NC1=S (stereo unspecified)	113
